Laboratory results from PMC6925144, “A prospective compound screening contest identified broader inhibitors for Sirtuin 1” (Scientific Reports, 2019).
The full ranking holds about 3,200 compounds; the median of “TSA(without NAD+) / Primary screening (TSA) / delta Tm (K)” is about -0.07, and the highest 2% start at about 0.37. Shown is part of a subset that was picked to be rich in the highest values.

molecular target: NAD-dependent deacetylase Sirtuin 1 (human, UniProt Q96EB6); test: primary screen, delta tm; design: single well (n = 1); conditions: 10 µM
In short: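 Thermal shift of Sirtuin 1 measured without NAD+, compound at 10 µM (n = 1); value is ΔTm, with hits defined as ΔTm > 0.45 K or < −1.5 K. Hits retested at 5, 10, 20 µM (n = 4) and counterscreened on bovine carbonic anhydrase and ABL1 SH2 domain.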

Sequence of NAD-dependent deacetylase Sirtuin 1 (Q96EB6 2-747 limits assumed): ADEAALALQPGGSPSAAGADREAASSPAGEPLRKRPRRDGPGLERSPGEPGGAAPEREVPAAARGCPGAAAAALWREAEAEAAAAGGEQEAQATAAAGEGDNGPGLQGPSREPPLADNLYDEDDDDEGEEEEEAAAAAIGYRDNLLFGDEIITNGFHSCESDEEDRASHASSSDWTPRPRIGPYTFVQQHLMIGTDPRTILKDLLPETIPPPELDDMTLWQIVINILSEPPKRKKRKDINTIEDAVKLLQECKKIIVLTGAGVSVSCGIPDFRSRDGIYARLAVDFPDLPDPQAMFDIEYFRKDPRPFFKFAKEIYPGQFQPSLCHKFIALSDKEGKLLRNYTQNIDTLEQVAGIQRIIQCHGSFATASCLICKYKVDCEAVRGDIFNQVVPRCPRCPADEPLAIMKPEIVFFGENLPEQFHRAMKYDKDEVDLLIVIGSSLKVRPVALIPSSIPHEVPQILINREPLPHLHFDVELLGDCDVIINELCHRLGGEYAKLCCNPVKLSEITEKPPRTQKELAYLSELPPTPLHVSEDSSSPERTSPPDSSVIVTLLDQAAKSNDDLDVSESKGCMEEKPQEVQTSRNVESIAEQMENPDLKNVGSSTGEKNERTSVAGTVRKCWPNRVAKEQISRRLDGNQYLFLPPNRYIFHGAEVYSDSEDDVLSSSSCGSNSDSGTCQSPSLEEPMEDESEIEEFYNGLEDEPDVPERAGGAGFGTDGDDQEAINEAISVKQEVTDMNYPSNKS

Structure (SMILES) | TSA(without NAD+) / Primary screening (TSA) / delta Tm (K)
O=C(Cn1[nH]c(=O)c2ccccc2c1=O)NC1CCCc2ccccc21 (centres unmarked) | 0.19 K
O=C1/C(=C/c2cccc(O)c2)Oc2cc(O)ccc21 | -0.21 K
COc1ccc(NC(=O)c2ccc(NC(=O)c3cnoc3C)cc2)cc1OCc1cccnc1 | -0.18 K
CC(C)CC(=O)Nc1ccc(C(=O)COC(=O)CNC(=O)CC23CC4CC(CC(C4)C2)C3)cc1 | -0.04 K
CN(c1ccccc1)S(=O)(=O)c1cccc(NC(=O)c2cccc(C#N)c2)c1 | 0.13 K
NC(=O)C1CCN(c2ncnc3sc4c(c23)CCC4)CC1 | -0.21 K
O=C(Cn1[nH]c(=O)c2ccccc2c1=O)Nc1ccc(N2CCN(Cc3ccccc3)CC2)cc1 | 0.02 K
CC(C)(C)c1ccc(OCC(=O)NNC(=O)c2cccnc2O)cc1 | 0.17 K
CC(=O)N1N=C(c2ccc(O)cc2)CC1c1ccccc1 (centres unmarked) | 0.07 K
O=C1NC(=S)NC(=O)C1=Cc1cn(-c2ccccc2)nc1-c1cc2ccccc2o1 | 0.36 K
CCC(NC(=O)c1ccc(C(N)=O)cc1)C(c1ccc(C)cc1)n1cncn1 (centres unmarked) | -0.21 K
O=C(C1=C(O)C(=O)N(CCCN2CCOCC2)C1c1ccco1)c1cc2ccccc2o1 (centres unmarked) | 0.02 K
N#Cc1c(Cn2nnc3ccccc3c2=O)cn2ccccc12 | 0.07 K
COc1ccc(NC(=O)COc2ccc(C(=O)NCC34CC5CC(CC(C5)C3)C4)cc2OC)cc1 | -0.34 K
CN(C)c1ccc(NC(=O)c2cccc(S(=O)(=O)N(C)c3cccc(Cl)c3)c2)cc1 | 0.27 K
CN(c1ccccc1)S(=O)(=O)c1ccc(C(=O)Nc2cccc(S(=O)(=O)N3CCOCC3)c2)cc1 | 0.02 K
CCc1c(C)c(C#N)c2nc3ccccc3n2c1S | 0.39 K
CCNC(=O)c1cccc(NC(=O)C2CCN(S(=O)(=O)c3cc(C(C)(C)C)ccc3C)CC2)c1 | 0.17 K
CCN(CC)CCNC(=O)c1ccc(NC(=O)CC2CCCC2)cc1 | 0.07 K
Cc1ccc(NC(=O)CN2CCN(C(=O)c3ccc(-c4ccc(Cl)cc4)o3)CC2)cc1 | 0.08 K

Structure (SMILES) | TSA(without NAD+) / Primary screening (TSA) / delta Tm (K)
Cc1nc(-c2ccc(CCNC(=O)c3ccc(NC(N)=O)cc3)s2)cs1 | 0.23 K
Cc1ccc2nc(-c3ccc(NC(=O)C(C)Cl)cc3)sc2c1 (centres unmarked) | 0.22 K
Cc1sc2ncnc(N3CCC(C(=O)Nc4sc5c(c4C(N)=O)CCCC5)CC3)c2c1C | 0.16 K
Cc1ccc(Nc2nc(CSc3nnc(NCc4ccco4)s3)cs2)cc1 | -0.17 K
CC1CCC(NN)CC1 (centres unmarked) | -0.08 K
COc1ccc(N(C)S(=O)(=O)c2cccc(C(=O)Nc3ccc(Br)cc3)c2)cc1 | 0.36 K
NC(=O)c1ncn(-c2ccncc2)c1N | -0.02 K
Cc1cccc2c(CC(=O)O)c(-c3ccccc3)[nH]c12 | -0.02 K
CCOc1ccc(/C=C(/C#N)C(=O)c2c[nH]c3cc(F)ccc23)cc1 | 0.06 K
CC(=O)Nc1ccc(NC(=O)c2cccc(C(N)=O)c2)cc1C | -0.07 K
Cc1ccc(-c2nn(-c3ccccc3)cc2C(=O)NCc2nnc3ccccn23)cc1 | -0.03 K
COc1ccc(-c2nn(-c3ccccc3)cc2CN(CCCCCCN(Cc2cn(-c3ccccc3)nc2-c2ccc(OC)cc2)C(=O)CCC(=O)O)C(=O)CCC(=O)O)cc1 | 0.37 K
NC(=O)C1CCN(c2nc(-c3cccs3)nc3sc4c(c23)CCCC4)CC1 | 2.58 K
O=C(Nc1cccc(-c2nc(C3CC3)no2)c1)c1cccc(NC(=O)C2CCCCC2)c1 | 0.42 K
CCn1c2ccccc2c2cc(NC(=O)C(C)OC(=O)c3cccc(S(=O)(=O)Nc4ccc(Cl)cc4)c3)ccc21 (centres unmarked) | 0.56 K
NC(=O)Cc1ccc(NC(=O)c2cc(Br)ccc2Cl)cc1 | -0.11 K
Cc1ccc(C23CC4CC(CC(C(=O)OC(C)C(=O)Nc5ccc(S(N)(=O)=O)cc5)(C4)C2)C3)cc1C (centres unmarked) | 0.48 K
O=C1NC(=O)c2ccccc2/C1=C\NNC(=O)C12CC3CC(CC(C3)C1)C2 | 0.33 K
COc1ccc(N(C)S(=O)(=O)c2cccc(C(=O)Nc3ncc(C(N)=O)s3)c2)cc1 | 0.06 K
Cc1nn(CC(=O)N2CCC(N3CCCC3C(N)=O)CC2)cc1-c1ccccc1 (centres unmarked) | -0.22 K

Structure (SMILES) | TSA(without NAD+) / Primary screening (TSA) / delta Tm (K)
Cc1nc2cc(NC(=O)C3Cc4ccccc4O3)ccc2o1 (centres unmarked) | 0.03 K
O=C(Nc1cccc(S(=O)(=O)N2CCOCC2)c1)c1cn(-c2ccccc2)nc1-c1ccccc1 | -0.02 K
O=C1NC(=S)N/C1=C/c1ccc(-c2ccccc2F)o1 | 0.05 K
O=C(Nc1cccc(S(=O)(=O)N2CCOCC2)c1)c1cn(-c2ccccc2)nc1-c1ccc(Cl)cc1 | 0.58 K
Cc1nc2ccccc2nc1SCc1cc(=O)n2ccsc2n1 | 0.02 K
COc1ccc(NC(=O)CC23CC4CC(C2)CC(CC(=O)Nc2ccc(OC)cc2)(C4)C3)cc1 | 0.15 K
CC(c1ccc(S(N)(=O)=O)cc1)N(C)Cc1nc2ccccc2c(=O)[nH]1 (centres unmarked) | -0.15 K
O=C(NC1(C(=O)N2CCN(C(=O)c3cnccn3)CC2)CCOC1)OCc1ccccc1 (centres unmarked) | -0.12 K
CCc1cc2c(N3CCCC3)nc(C)nc2s1 | -0.07 K
CC(C#N)(NC(=O)CNc1cccnc1-c1ccccc1)C1CC1 (centres unmarked) | 0.08 K
CCS(=O)(=O)Nc1ccc(S(=O)(=O)Nc2nccs2)c(OC)c1 | -0.18 K
COc1cc(/C=N/NC(=O)c2cc3c(s2)CCCC3)ccc1OS(=O)(=O)c1cc(C)ccc1C | 0.32 K
COc1cc(C=C(C(=O)NCC2CCCO2)C(=O)NCC2CCCO2)ccc1OCC(=O)Nc1ccc(C)cc1 (centres unmarked) | -0.08 K
CC1CCc2[nH]c3ccc(C(=O)Nc4cccc(S(=O)(=O)N(C)c5ccccc5)c4)cc3c2C1 (centres unmarked) | 0.42 K
CN(c1ccccc1)S(=O)(=O)c1cccc(C(=O)Nc2sccc2C(N)=O)c1 | 0.38 K
CN(C)c1ccnc(N2CCCC(N3CCNC3=O)C2)n1 (centres unmarked) | -0.18 K
Cc1nc(N2CCC(C(N)=O)CC2)c2c3c(sc2n1)CCCC3 | 0.56 K
NC(=O)C1CCN(c2ncnc3sc4c(c23)CCCCC4)CC1 | 0.36 K
COc1ccc(NC(C)c2ccc(S(C)=O)cc2)cn1 (centres unmarked) | -0.18 K
